# Measured values as given in PubChem BioAssay (Tox21).
# Records with an inconclusive call do not appear. A number with no mark means an inactive call. Activity calls are given as the source filed them. The call rests on the fitted dose curve.
# Experiment: qHTS assay to identify small molecule agonists of the progesterone receptor (PR) signaling pathway - cell viability counter screen (AID 1346799); further: nearly all actives have a fitted effect of over 45% in size
# Details: PR-UAS-bla HEK293T viability, CellTiter-Glo luminescence, 16 h; series mostly up to 92.4 µM; activity change, negative = cytotoxicity: at the top concentration
# Procedure, shortened: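 In parallel with the beta-lactamase readout, cytotoxicity toward PR-UAS-bla HEK293T cells was measured by CellTiter-Glo luminescence following 16 hr compound incubation in 2% charcoal-stripped FBS medium.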
# On the % scale 0 is the no-effect control and ±100 the full control effect; potency means the concentration at half of the fitted maximal effect.
Structure (SMILES),"activity change, negative = cytotoxicity",Potency
CC1COc2c(N3CCN(C)CC3)c(F)cc3c(=O)c(C(=O)O)cn1c23 (centres undefined),13.3% [at 42.5 µM],–
CCc1ccc(C(c2ccc(CC)cc2)C(Cl)Cl)cc1,4.86%,–
O=C(O)CP(=O)(O)O,5.34% [at 42.5 µM],–
CCn1cc(C(=O)O)c(=O)c2cc(F)c(N3CCNC(C)C3)c(F)c21 (centres undefined),2.95% [at 42.5 µM],–
c1ccc2c(c1)-c1cccc3c1c-2cc1ccccc13,–,inactive
NC(N)=Nc1nc(CSCC/C(N)=N/S(N)(=O)=O)cs1,–,inactive
NCCO,-1.72%,–
CCCCCCCCCCCCCC[P+](CCCC)(CCCC)CCCC,–,30.5 µM (active)
O=C(O)c1cn(-c2ccc(F)cc2)c2cc(N3CCNCC3)c(F)cc2c1=O,10.6% [at 19 µM],–
CCCCC/C=C/CC1CC(=O)OC1=O (centres undefined),-5.3%,–
CCCC(=O)c1ccccc1,-17.1%,–
Cc1cc(C2(c3cc(C)c(O)cc3C)OS(=O)(=O)c3ccccc32)c(C)cc1O,28.7%,–
O=C(OCc1ccccc1)c1ccc(O)cc1,41.2%,–
CCC(C)(Oc1ccc(C2(c3ccc(OC(C)(CC)C(=O)O)cc3)CCCCC2)cc1)C(=O)O (centres undefined),-2.53% [at 42.5 µM],–
CCc1cc(C(C)(C)C)c(O)c(C(C)(C)C)c1,-19.7%,–
CC(=O)CC(C)=O,10.2%,–
NCCCCCC(=O)O,1.75% [at 42.5 µM],–
NNCCc1ccccc1,6.79%,–
Nc1nc2ccccc2[nH]1,–,inactive
O=C(Oc1ccccc1)c1ccccc1O,–,inactive
NC(N)=NC(=O)Cc1c(Cl)cccc1Cl,-2.27% [at 42.5 µM],–
CC1=CC(=O)c2ccccc2C1=O,23.1% [at 42.5 µM],–
COc1cc(C(=S)N2CCOCC2)ccc1O,7.7% [at 42.5 µM],–
CCCNC(C)C(=O)Nc1ccccc1C (centres undefined),2.45% [at 42.5 µM],–
